From article PMC7826789 (International Journal of Molecular Sciences, 2021)

Tests used:
Settings in all cases: Compound Concentration (nM):1000
[1] = tested on: PRKG1
[2] = tested on: PRKG2
[3] = tested on: T1, PRKR
T1 construct: gene EIF2AK2

[4] = tested on: PRKX
[5] = tested on: T2, PRP4
T2 construct: gene PRPF4B

[6] = tested on: T3, PYK2
T3 construct: gene PTK2B

[7] = tested on: T4, QSK
T4 construct: gene KIAA0999

[8] = tested on: RAF1
[9] = tested on: RET(M918T)
[10] = tested on: RET(V804L)
[11] = tested on: RET(V804M)
[12] = tested on: RET
[13] = tested on: RIOK1
[14] = tested on: RIOK2
[15] = tested on: RIOK3
[16] = tested on: RIPK1
[17] = tested on: RIPK2
[18] = tested on: RIPK4
[19] = tested on: T5, RIPK5
T5 construct: gene DSTYK

[20] = tested on: ROCK1
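Further: KINOMEscan scanMAX binding as percent activity remaining versus control; lower means stronger binding.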

SMILES | Percent Control [1] | Percent Control [2] | Percent Control [3] | Percent Control [4] | Percent Control [5] | Percent Control [6] | Percent Control [7] | Percent Control [8] | Percent Control [9] | Percent Control [10] | Percent Control [11] | Percent Control [12] | Percent Control [13] | Percent Control [14] | Percent Control [15] | Percent Control [16] | Percent Control [17] | Percent Control [18] | Percent Control [19] | Percent Control [20]
COc1cc2ncn(-c3cc(O[C@H](C)c4ccccc4Cl)c(C(N)=O)s3)c2cc1OC [GSK237701A] | 100% | 92% | 82% | 97% | 61% | 62% | 97% | 73% | 51% | 56% | 77% | 54% | 26% | 100% | 19% | 61% | 100% | 87% | 84% | 69%
Cl.c1ccc(Cc2nc3ccc(Nc4ncnc5ccccc45)cc3[nH]2)cc1 [GR269666A] | 100% | 100% | 84% | 100% | 100% | 100% | 100% | 100% | 100% | 100% | 100% | 100% | 100% | 88% | 100% | 100% | 67% | 98% | 98% | 100%
CN(C)c1cc2c(Nc3ccc4c(cnn4Cc4ccccc4)c3)ncnc2cn1 [GW282974X] | 100% | 93% | 76% | 80% | 100% | 83% | 95% | 100% | 82% | 93% | 89% | 86% | 98% | 100% | 100% | 53% | 27% | 74% | 90% | 100%
CCS(=O)(=O)c1ccc(OC)c(Nc2ncc(-c3cccc(OC)c3)o2)c1 [GW580509X] | 100% | 100% | 85% | 100% | 82% | 100% | 100% | 100% | 50% | 78% | 75% | 55% | 100% | 82% | 98% | 100% | 88% | 90% | 91% | 100%
COC(=O)Nc1nc2ccc(Oc3ccc(NC(=O)Nc4cc(C(F)(F)F)ccc4F)cc3)cc2s1.Cl [GW693917A] | 100% | 91% | 85% | 100% | 100% | 94% | 88% | 17% | 0.8% | 1% | 0.5% | 0.1% | 62% | 100% | 54% | 45% | 25% | 76% | 100% | 79%
NS(=O)(=O)c1ccc(N/N=C2\C(=O)Nc3ccc(C(=O)NCCc4c[nH]cn4)cc32)cc1 [GW300660X] | 62% | 49% | 87% | 100% | 100% | 100% | 89% | 100% | 100% | 100% | 100% | 100% | 74% | 100% | 78% | 100% | 100% | 80% | 59% | 67%
COc1ccc2[nH]c3c4[nH]c5ccc(OC)cc5c4c4c(c3c2c1)C(=O)NC4=O [GW296115X] | 74% | 0.9% | 100% | 23% | 97% | 68% | 56% | 100% | 21% | 4.2% | 21% | 41% | 58% | 89% | 100% | 90% | 60% | 83% | 27% | 72%
Cl.O=C(Nc1ccc(Oc2ccc3[nH]c(NC(=O)c4ccccc4)nc3c2)cc1)Nc1cc(C(F)(F)F)ccc1F [GW709042A] | 91% | 88% | 85% | 100% | 100% | 100% | 100% | 27% | 2.5% | 3.6% | 2.7% | 0.6% | 52% | 100% | 33% | 62% | 89% | 100% | 100% | 95%
Nc1ncnc2occ(-c3ccc(NC(=O)Nc4cc(C(F)(F)F)ccc4F)cc3)c12 [GW770249X] | 71% | 100% | 72% | 100% | 100% | 90% | 100% | 38% | 0.8% | 0.6% | 0.1% | 0% | 56% | 100% | 44% | 26% | 100% | 100% | 80% | 84%
NS(=O)(=O)c1ccc(N/N=C2\C(=O)Nc3ccc(-c4cnco4)cc32)cc1 [GW276655] | 68% | 57% | 54% | 100% | 100% | 79% | 100% | 100% | 59% | 60% | 92% | 82% | 27% | 69% | 51% | 76% | 84% | 87% | 68% | 8.8%
Cl.O=C(O[C@H]1CN[C@H](C#Cc2cc3ncnc(Nc4ccc5c(cnn5Cc5ccccc5)c4)c3s2)C1)N1CCOCC1 [GSK200398A] | 95% | 100% | 65% | 77% | 100% | 99% | 100% | 88% | 100% | 100% | 100% | 100% | 100% | 100% | 100% | 100% | 16% | 84% | 100% | 96%
COc1cc(N2CCN(C(C)C)CC2)ccc1Nc1nc(Nc2ccc(F)cc2C(=O)NC[C@@H](O)CO)c2cc[nH]c2n1 [GSK1392956A] | 100% | 100% | 80% | 80% | 100% | 2.4% | 100% | 100% | 93% | 86% | 88% | 85% | 66% | 27% | 79% | 76% | 100% | 84% | 25% | 87%
COc1cccc(-c2c[nH]c3c(N/N=C/c4ccncc4)ncnc23)c1 [GW814408X] | 100% | 97% | 94% | 100% | 100% | 100% | 28% | 74% | 79% | 95% | 100% | 85% | 49% | 76% | 66% | 100% | 41% | 13% | 100% | 79%
COc1ccc2c(-c3ccnc(Nc4cccc(OC(F)(F)F)c4)n3)cnn2n1 [GW810372X] | 82% | 97% | 75% | 100% | 100% | 96% | 95% | 100% | 100% | 100% | 100% | 100% | 42% | 29% | 51% | 100% | 100% | 77% | 100% | 100%
COc1ccc(COc2ccc(Cc3cnc(N)nc3N)cc2OC)cc1 [GW632580X] | 100% | 86% | 100% | 100% | 88% | 84% | 100% | 100% | 93% | 88% | 100% | 100% | 56% | 100% | 65% | 95% | 98% | 84% | 97% | 100%
NS(=O)(=O)c1ccc(N/N=C2\C(=O)Nc3ccc(C(=O)NCc4ccncc4)cc32)cc1 [GW300657X] | 100% | 94% | 65% | 94% | 81% | 58% | 100% | 100% | 80% | 74% | 84% | 92% | 62% | 77% | 63% | 89% | 100% | 72% | 47% | 64%
COc1cc(/C=N/Nc2ncnc3[nH]ncc23)ccc1O [GW578748X] | 100% | 22% | 41% | 100% | 100% | 100% | 90% | 100% | 4.6% | 76% | 77% | 5.9% | 47% | 8.9% | 46% | 100% | 100% | 6.9% | 75% | 63%
CC1=C(C(=O)Nc2ccc3[nH]ncc3c2)C(c2ccc(Cl)c(Cl)c2)CC(=O)N1 (stereo not drawn) [GSK299115A] | 45% | 67% | 79% | 25% | 74% | 79% | 92% | 100% | 74% | 75% | 89% | 76% | 99% | 100% | 86% | 77% | 72% | 78% | 99% | 0%
